From PubChem BioAssay (EPA / NIEHS)
Activity calls are given as the source filed them. The calls were made as follows: active = hit-call score of the fitted dose curve at least 0.9, where 1 is the maximum; inactive = score below 0.9.

Columns and labels:
Conditions in all cases: actives raise or lower the signal
[1] = CEETOX_H295R_OHPREG_noMTC: CeeTox H295R High-throughput Steroidogenesis Assay for OH-Pregnenolone (OHPREG), maximum tolerated concentration (MTC) filtered results only (AID 2283912)
Procedure, shortened: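 H295R; 10 uM forskolin 48 h pre-stim; test cpd in DMSO (0.1% final) 48 h; media MTBE-extracted, HPLC-MS/MS for OH-pregnenolone; bidirectional fit vs DMSO; no MTC (MTT) filtering.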

[2] = CEETOX_H295R_OHPROG_noMTC: CeeTox H295R High-throughput Steroidogenesis Assay for OH-Progesterone (OHPROG), maximum tolerated concentration (MTC) filtered results only (AID 2283914)
Procedure, shortened: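 Medium hormone measured by reverse-phase C18 HPLC with positive electrospray MS/MS after MTBE liquid-liquid extraction. Cells had 48 h forskolin (10 uM) prestimulation, then 48 h chemical dosing. Gain or loss of signal fitted relative to DMSO baseline.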

[3] = CEETOX_H295R_CORTISOL_noMTC: CeeTox H295R High-throughput Steroidogenesis Assay for Cortisol, maximum tolerated concentration (MTC) filtered results only (AID 2283916)
Procedure, shortened: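 H295R human adrenal cells prestimulated 48 h with 10 uM forskolin, then exposed 48 h to chemical in 0.1% DMSO; cortisol in medium quantified by HPLC-MS/MS; bidirectional fit vs DMSO baseline, concentrations not MTT-filtered for MTC.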

[4] = CEETOX_H295R_CORTIC_noMTC: CeeTox H295R High-throughput Steroidogenesis Assay for Corticosterone (CORTIC), maximum tolerated concentration (MTC) filtered results only (AID 2283917)
Procedure, shortened: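 Corticosterone secreted into the medium was measured by reverse-phase C18 HPLC with tandem MS after MTBE extraction. Cells (H295R) had 48 h forskolin (10 uM) stimulation before 48 h chemical exposure; gain or loss of signal was fitted relative to DMSO.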

[5] = CEETOX_H295R_DOC_noMTC: CeeTox H295R High-throughput Steroidogenesis Assay for DOC, maximum tolerated concentration (MTC) filtered results only (AID 2283918)
Procedure, shortened: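 H295R cells prestimulated 48 h with 10 uM forskolin, then exposed 48 h to chemical in 0.1% DMSO. 11-Deoxycorticosterone in medium measured by MTBE extraction and HPLC-MS/MS; bidirectional fit vs DMSO, no MTC filter.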

[6] = CEETOX_H295R_ESTRADIOL_noMTC: CeeTox H295R High-throughput Steroidogenesis Assay for Estradiol, maximum tolerated concentration (MTC) filtered results only (AID 2283919)
Procedure, shortened: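 Readout: dansyl-derivatized estradiol quantified by LC-MS/MS in medium from H295R cells dosed 48 h (0.1% DMSO) following 48 h forskolin (10 uM) prestimulation. Gain or loss of signal fitted against DMSO; no MTC filtering applied.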

[7] = CEETOX_H295R_PROG_noMTC: CeeTox H295R High-throughput Steroidogenesis Assay for Progesterone (PROG), maximum tolerated concentration (MTC) filtered results only (AID 2283920)
Procedure, shortened: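 Readout: medium progesterone by MTBE extraction, reverse-phase C18 HPLC, ESI-positive MS/MS. Human H295R cells, 10 uM forskolin pretreatment 48 h, chemical 48 h in 0.1% DMSO. Gain or loss fitted against DMSO baseline.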

[8] = CEETOX_H295R_ESTRONE_noMTC: CeeTox H295R High-throughput Steroidogenesis Assay for Estrone, maximum tolerated concentration (MTC) filtered results only (AID 2283921)
Procedure, shortened: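 Estrone in spent medium, quantified by tandem MS following dansyl chloride derivatization, after 48 h chemical exposure (0.1% DMSO) of forskolin-prestimulated (10 uM, 48 h) H295R cells; concentrations not MTC-filtered, bidirectional fit against DMSO.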

[9] = CEETOX_H295R_ANDR_noMTC: CeeTox H295R High-throughput Steroidogenesis Assay for Androstenedione (ANDR), maximum tolerated concentration (MTC) filtered results only (AID 2283915)
Procedure, shortened: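 Androstenedione secreted into medium was measured by LC-MS/MS after MTBE extraction. Human adrenal H295R cells received 10 uM forskolin for 48 h before 48 h chemical exposure (0.1% DMSO). Gain or loss fitted against DMSO, including concentrations above the MTT-derived MTC.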

[10] = CEETOX_H295R_TESTO_noMTC: CeeTox H295R High-throughput Steroidogenesis Assay for Testosterone (TESTO), maximum tolerated concentration (MTC) filtered results only (AID 2283924)
Procedure, shortened: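 Medium testosterone, measured by HPLC-MS/MS after liquid-liquid extraction, was fitted in both directions relative to DMSO without MTC filtering. Adrenal H295R cells received 48 h chemical exposure (0.1% DMSO final) after 48 h forskolin (10 uM) prestimulation; viability by MTT.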

Measured: AC50

CCOc1ccc(C(C)(C)COCc2cccc(Oc3ccccc3)c2)cc1
active: [2] 13.2 µM
inactive: [1] | [3] | [4] | [5] | [6] | [7] | [8]

CCOC(=O)c1ccccc1C(=O)OCC
inactive: [1] | [2] | [3] | [4] | [5] | [7]

CCOC(=O)c1ccccc1N
inactive: [1] | [3] | [4] | [5] | [6] | [7] | [8]
active: [2] 41.3 µM

CCOP(=S)(OCC)SCS(=O)(=O)CC
active: [1] 43 µM | [9] 37.9 µM | [3] 45 µM | [5] 33.5 µM | [10] 45.4 µM
inactive: [2] | [4] | [6] | [7] | [8]
